Test results reported in PubChem BioAssay AID743295 (Broad Institute, 2014).
Entries with a potency or affinity are not part of this list. Calls of active or inactive are those of the source.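 The calls were made as follows: active = compounds lowering caspase 7 signal with dose, half-maximal concentration at most twice the top valid dose; inconclusive = flat fit with 30 to 70% inhibition, or poor fit; inactive = the rest.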

Biological target: Caspase-7 (Homo sapiens) (UniProt P55210)
Test: caspase-7 enzyme inhibition, selectivity check – biochemical, DEVD-R110 fluorescence, cherry-pick, selectivity assay for caspase-6 inhibitor project, dose response (AID 743295)

Sequence of Caspase-7 (Homo sapiens) (P55210 whole entry, looked up): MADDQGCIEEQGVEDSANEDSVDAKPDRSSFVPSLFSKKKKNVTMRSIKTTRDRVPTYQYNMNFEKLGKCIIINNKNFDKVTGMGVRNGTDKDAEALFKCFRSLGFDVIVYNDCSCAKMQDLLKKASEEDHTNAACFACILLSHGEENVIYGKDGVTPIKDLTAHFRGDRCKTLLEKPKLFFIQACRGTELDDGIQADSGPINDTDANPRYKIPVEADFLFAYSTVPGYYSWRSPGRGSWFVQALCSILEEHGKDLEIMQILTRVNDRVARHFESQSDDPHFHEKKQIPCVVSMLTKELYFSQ

Compound | outcome
CNS(=O)(=O)c1cccc(C(=O)OCC(=O)N2c3ccccc3NC(=O)C2(C)C)c1 | inactive
O=C(Nc1ccc2nc3n(c(=O)c2c1)CCCCC3)c1c(F)ccc([N+](=O)[O-])c1F | inactive
Oc1cc(NCCc2cccnc2)cc2cccnc12 | inactive
COc1cc(NC(=O)COC(=O)c2ccc([N+](=O)[O-])s2)cc(OC)c1OC | inactive
CCOC(=O)[C@H](Cc1c[nH]c2ccccc12)NC(=O)CN=[N+]=[N-] | inactive
COc1cc(-c2ccc(Nc3ccccc3C(=O)O)c(OC)c2)ccc1Nc1ccccc1C(=O)O | inactive
O=P(c1ccccc1)(c1ccccc1)c1cc(S(=O)(=O)O)ccc1O | inactive
Cc1ccc(S(=O)(=O)Nc2csc(C)c2C(=O)O)cc1 | inactive
Nc1ccc(Nc2ccccc2)c(S(=O)(=O)O)c1 | inactive
Cn1cnnc1SCC(=O)Nc1ncc([N+](=O)[O-])s1 | inactive
Cc1c(CCC(=O)O)c(=O)oc2c(C)c(OCc3ccccc3Cl)ccc12 | inactive
Nc1cc(S(=O)(=O)O)cc([N+](=O)[O-])c1O | inactive
Cc1cc(C=O)c(C)n1-c1cc(C(=O)O)cc(C(=O)O)c1 | inactive
O=C(COC(=O)c1ccc([N+](=O)[O-])s1)Nc1ccc(F)cc1 | inactive
O=C(O)Cc1ccc(-n2cccc2)cc1 | inactive
CCCc1nc2c(=O)n(C)c(=O)nc-2n(C)n1 | inactive
CO[C@H]1CN(C)C(=O)c2cc(NC(C)=O)ccc2OC[C@@H](C)N(C(=O)CC2CC2)C[C@H]1C | inactive
C/C(CC(=O)N1CCCC1)=N\NC(=O)c1cc2ccccc2cc1O | inactive
COCCN(C(=O)COC(=O)c1cc2c(s1)CCC2)c1c(N)n(Cc2ccccc2)c(=O)[nH]c1=O | inactive
